Experimental data reported in PubChem BioAssay AID652054 (National Center for Advancing Translational Sciences (NCATS), 2013).
Screen size: about 360,000 compounds; about 9,100 (2.5%) were called active. About 4% were inconclusive and are not listed. For the sample, actives were picked, then their nearest neighbours and some compounds at random. Values without a mark were called inactive. Rule as the data show it: active = max response below about -50%; inconclusive = no clear call, values can overlap the other calls; inactive = above that.
% is scaled to controls: 0 for no effect and ±100 for the full control effect.

The molecules below were run against D(3) dopamine receptor (Homo sapiens) (UniProt P35462) (assay: qHTS of D3 Dopamine Receptor Antagonist: qHTS). Conditions: D3R cells, DiscoveRx beta-arrestin luminescence, antagonist mode; hits give low values.
Chain of D(3) dopamine receptor (Homo sapiens) (P35462 whole entry, looked up): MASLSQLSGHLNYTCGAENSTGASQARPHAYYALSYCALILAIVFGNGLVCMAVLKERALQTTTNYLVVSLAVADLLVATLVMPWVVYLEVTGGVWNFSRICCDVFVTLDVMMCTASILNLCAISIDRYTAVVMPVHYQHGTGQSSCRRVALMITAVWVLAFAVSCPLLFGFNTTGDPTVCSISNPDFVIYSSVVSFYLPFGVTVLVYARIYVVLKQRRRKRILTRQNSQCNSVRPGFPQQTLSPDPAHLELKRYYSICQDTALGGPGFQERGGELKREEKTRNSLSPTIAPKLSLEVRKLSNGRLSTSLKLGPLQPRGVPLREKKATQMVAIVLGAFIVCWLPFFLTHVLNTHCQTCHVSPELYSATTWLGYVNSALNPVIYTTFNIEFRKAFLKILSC
From the text: D3 DARs represent a very important target for the treatment of several neuropsychiatric disorders. Indeed, one of the most promising therapeutic applications for the D3 DAR is in the area of addiction and related disorders. […] These findings have been observed with a number of addictive substances including cocaine, amphetamine, nicotine, and alcohol. […] Antagonism of the D3 DAR may also be therapeutic in the treatment of schizophrenia or psychosis. […] Since the D3 DAR is expressed in areas of the CNS associated with the control of mood and emotion, it has been hypothesized that selective antagonism of the D3 DAR may be effective in treating psychosis without inducing the motor side effects typically seen with D2 DAR antagonists.
This part of the project aims to discover novel antagonist.
NIH Chemical Genomics Center [NCGC]
NIH Molecular Libraries Probe Centers Network [MLPCN]
Assay Submitter (PI): David Sibley, NINDS
Freshly passaged cells are plated in 1536 well white, solid bottom plates at a density of 1500 cells/well in 3microl of complete media. After an overnight incubation at 37 degrees C in 5% CO2, cells are loaded with 23nl of test compound from the compound library (as well as dopamine controls) using a 1536 pintool and incubated at 37 degrees C for 90 minutes. Two microliters of DiscoveRx reagent is then added to all cells, and they are incubated for an additional 30 - 60 minutes at room temperature. Following incubation, luminescence is measured on a ViewLux CCD-based luminometer reader using a 20 sec exposure time.
`Cc1ccc(S(=O)(=O)N2CC[C@H]3[C@@H](C2)C(=O)C[C@@H](c2ccccc2)N3S(=O)(=O)c2ccc(C)cc2)cc1` was tested, and the max response, negative = inhibition was -19.4%.
`COc1ccc(C(=O)NNC(=O)c2cnccn2)cc1[N+](=O)[O-]` was tested, and the max response, negative = inhibition was -63.8% (active).
For `Brc1ccccc1CN1CCC(Cc2ccccc2)CC1`, the max response, negative = inhibition was -26.3%.
For `Cc1ccc(OCC(O)CN2CCN(CC(O)COc3ccc(C)cc3Cl)CC2)c(Cl)c1` (configuration not stated), the max response, negative = inhibition was -59.6% (active).
For `Cc1cc(NC(=O)CSCc2nc(-c3cccc(Cl)c3)oc2C)no1`, the max response, negative = inhibition was -28.8%.
`Cc1cc(C)n(CC(O)CN(c2ccccc2)S(=O)(=O)c2ccc3ccccc3c2)n1` (configuration not stated) showed a max response, negative = inhibition of 10.5%.
Molecule `CC(=O)OCC(C)n1c(=O)c2ccccc2n1C(C)=O` (configuration not stated) has a max response, negative = inhibition of 0.665%.
`C[C@H](CO)N1C[C@H](C)[C@@H](CN(C)Cc2ccc3c(c2)OCO3)OCc2cnnn2CCCC1=O` showed a max response, negative = inhibition of 9.24%.
For `FC(F)(F)c1cccc(-c2nc3ccccc3n2C(c2ccccc2)c2nc3ccccc3[nH]2)c1` (configuration not stated), the max response, negative = inhibition was 7.98%.
For `COCc1cccc(-c2csc(C(O)c3ccc(F)cc3)n2)c1` (configuration not stated), the max response, negative = inhibition was 0%.
For `Nc1[nH]c(C(=O)c2ccccc2)c(-c2ccncc2)c1C(=O)NCc1cccc2ccccc12`, the max response, negative = inhibition was -9.51%.
`COc1ccc(NC(=O)C2CCC(CNC(=O)[C@@H]3Cc4ccccc4CN3)CC2)cc1` (some centres not stated) was tested, and the max response, negative = inhibition was -8.86%.
In the case of `Cc1ccc(Sc2cc(C(=O)c3ccccc3C(=O)O)ccc2[N+](=O)[O-])cc1`, the max response, negative = inhibition is reported as -21.4%.
`O=C(Nc1nnc([C@H]2C[C@H](O)[C@@H](CO)O2)s1)c1cccc(Cl)c1` was tested, and the max response, negative = inhibition was -110% (active).
In the case of `NC(c1csc(NC(=O)Nc2ccccc2Oc2ccccc2)n1)c1ccccc1Cl` (configuration not stated), the max response, negative = inhibition is reported as 46.2%.
With `COc1ccc(C(C(=O)NCc2ccccc2)n2c(=O)c(-c3ccccc3)nc3ccccc32)cc1` (configuration not stated) the max response, negative = inhibition was -3.74%.
With `CCOC(=O)CNC(=O)CSc1nnc(-c2cccc(OC)c2)n1CC` the max response, negative = inhibition was 0%.
With `COc1ccc(-c2cc(C(F)(F)F)nc(S(C)(=O)=O)n2)cc1OC` the max response, negative = inhibition was -72.7% (active).
For `OCCC1CN(Cc2cccc(O)c2)CCN1CCc1ccccc1` (configuration not stated), the max response, negative = inhibition was -52.7% (active).
`COc1cccc(OC)c1C(=O)N1CCN(Cc2ccccc2F)CC1` was tested, and the max response, negative = inhibition was -6.64%.
`CS/C(=C\C(=O)c1ccco1)Nc1ccccc1Cl` gave a max response, negative = inhibition of 0.757%.
In the case of `Cc1cc(Br)cn2c(Cc3ccsc3)c(-c3ccc(C#N)cc3)nc12`, the max response, negative = inhibition is reported as 3.93%.
With `O=C(NCCN1CCOCC1)C1CCN(S(=O)(=O)c2ccccc2)CC1` the max response, negative = inhibition was 31.8%.
For `c1cc(-c2ccc3[nH]ccc3c2)n2ccnc2c1`, the max response, negative = inhibition was 0%.
`O=C1c2ccccc2C(c2nc3ccccc3[nH]2)N1c1ccccc1` (configuration not stated) was tested, and the max response, negative = inhibition was 6.4%.
With `COc1ccc([C@H]2N[C@]3(CCCN(CC4CCCCC4)C3=O)[C@H]3C(=O)N(C)C(=O)[C@@H]23)cc1` the max response, negative = inhibition was -3.44%.
`CCCCN(C)C(=O)C1CCN(Cc2ccccn2)CC1` gave a max response, negative = inhibition of -26.1%.
For `C#CCOCCOCCOCCNc1nc(N2CCN(C(=O)Cn3cc(CCO)nn3)CC2)nc(N2CCN(C(=O)[C@H](CCCCN)n3cc(CCCC)nn3)CC2)n1`, the max response, negative = inhibition was 15.4%.
Work on `COc1ccc(-c2cc3c(c4c2ccn4C)C2CCC3C2)cn1` (configuration not stated) yielded a max response, negative = inhibition of 12.4%.
`COC(=O)[C@]12CCCCC=C1N(Cc1ccco1)C(=O)[C@H](CC(=O)NCC1CCCCC1)C2` was tested, and the max response, negative = inhibition was -0.188%.
In the case of `Oc1ccc(Br)cc1/C=N/Nc1ccccn1`, the max response, negative = inhibition is reported as -57.7% (active).
`C[C@@H]1CN([C@@H](C)CO)C(=O)CCCn2nncc2CO[C@@H]1CN(C)S(=O)(=O)c1ccc(-c2ccccc2)cc1` gave a max response, negative = inhibition of -4.97%.
For `O=C(/C=C/[C@H]1O[C@@H](n2ccc(=O)[nH]c2=O)[C@H](O)[C@@H]1O)NCc1ccccn1`, the max response, negative = inhibition was 9.97%.
In the case of `Cc1cc2oc(C(=O)Nc3c(C)n(C)n(-c4ccccc4)c3=O)c(C)c2cc1Cl`, the max response, negative = inhibition is reported as -21.8%.
For `CCOC(=O)C1CCCN(C(=O)c2cccc3ccccc23)CC1` (configuration not stated), the max response, negative = inhibition was 15.1%.
For `CCN1CC=C2C(C#N)=C(N)C(C#N)(C#N)[C@H](c3ccoc3)[C@H]2C1`, the max response, negative = inhibition was -11.8%.
With `CCn1c(=O)cc(OCC(=O)NCCCN2CCN(c3cccc(Cl)c3)CC2)c2ccccc21` the max response, negative = inhibition was -69.4% (active).
`COc1cc(OC)c(C(=O)NCc2ccc3c(c2)OCO3)cc1OC` showed a max response, negative = inhibition of -7.32%.
`CCOc1cc2[nH]c(=O)n(Cc3ccc(C(=O)NCCCN4CCCC4=O)cc3)c(=O)c2cc1OCC` gave a max response, negative = inhibition of 6.17%.
In the case of `CC(O)(c1cccc(F)c1)c1nc(-c2ccc3c(c2)OCO3)cs1` (configuration not stated), the max response, negative = inhibition is reported as -22.4%.
With `OC(c1ccccc1)(c1ccccc1)C1CCN(CCCOc2ccccc2)CC1` the max response, negative = inhibition was -8.6%.
`O=C(NC1CCCC1)C1c2ccccc2OCC(=O)N1Cc1ccccc1` (configuration not stated) gave a max response, negative = inhibition of 4.78%.
`O=C(NCC(O)c1nc2ccccc2[nH]1)c1ccc(Br)cc1` (configuration not stated) showed a max response, negative = inhibition of -3.7%.
`CC(O)C(NS(=O)(=O)c1ccc(Cl)cc1)C(=O)OCc1cc([N+](=O)[O-])cc2c1OCOC2` (configuration not stated) was tested, and the max response, negative = inhibition was -82.9% (active).
`CCOc1ccccc1-c1nc(CN2CCC(C(=O)N3CCOCC3)CC2)c(C)o1` showed a max response, negative = inhibition of -15.7%.
In the case of `Cc1cc(C)c2c(=O)[nH]c(SCC(=O)Nc3ccc(Br)cc3)nc2n1`, the max response, negative = inhibition is reported as -52.3% (active).
In the case of `CC1CN(c2nc(Nc3ccccc3)nc(N)c2[N+](=O)[O-])CC(C)O1` (configuration not stated), the max response, negative = inhibition is reported as 14.2%.
`CCOC(=O)C1CCN(C(=O)COc2cccc3ccccc23)CC1` gave a max response, negative = inhibition of 2.44%.
Molecule `CCOC(=O)c1ccn(S(=O)(=O)c2ccc(C)cc2)c1-c1ccccc1` has a max response, negative = inhibition of -20.6%.
In the case of `CCNC(=O)c1cc2c(c(-c3cccc(-c4cncnc4)c3)n1)[C@H](CCO)N(C(C)=O)C2`, the max response, negative = inhibition is reported as -53.7% (active).
With `O=C1C=C(c2ccc(Cl)cc2)C(=O)N1Nc1ccccc1` the max response, negative = inhibition was -22.9%.
In the case of `O=C1[C@H]2[C@@H](c3ccc(F)cc3)N3C(=O)N(c4ccc(C(F)(F)F)cc4)C(=O)[C@@]3(Cc3ccccc3)[C@H]2C(=O)N1C1CCCCC1`, the max response, negative = inhibition is reported as -13.4%.
In the case of `Cc1ccc(S(=O)(=O)N[C@H]2CCC[C@@H]2O)cc1`, the max response, negative = inhibition is reported as -12.4%.
Work on `CC(=O)Nc1ccc(Nc2c([N+](=O)[O-])cc(S(C)(=O)=O)cc2[N+](=O)[O-])cc1` yielded a max response, negative = inhibition of -15.9%.
Molecule `COc1ccc(C(CNC(=O)c2ccc(OCc3cscn3)cc2)N2CCCC2)cc1` (configuration not stated) has a max response, negative = inhibition of -19.8%.
`O=S1(=O)CC(N2CCSCC2)CN1Cc1cn(Cc2cccc(Cl)c2)nn1` (configuration not stated) was tested, and the max response, negative = inhibition was 26.4%.
In the case of `Cc1cccc(CS(=O)(=O)c2ncc(Cl)c(C(=O)Nc3ccc(F)cc3)n2)c1`, the max response, negative = inhibition is reported as -105% (active).
